KKLEB tox: counter-screen for CF NF-kB inhibitors: cytotoxicity | KKLEB CF airway cells viability, ATPlite luminescence, overnight; active compounds read low; cells stimulated with P. aeruginosa culture filtrate | activity change (cytotoxicity), % at 5 µM | 0.36% of 360,000 active | AID 602141;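 active means corrected activity change at or below -50% at 5 µM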
CHOP inh: CHOP inhibition in unfolded protein response. CHO-K1 CHOP-promoter luciferase, tunicamycin-induced, 15-18 h. inhibition, % at 10 µM. 3.8% of 220,000 active. AID 2732;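 active means compounds that reduced the stress-induced luciferase reporter signal by more than about 70% of percent inhibition, limit read from the data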
CF NFkB inh: cystic fibrosis NF-kB activation inhibition; inhibition, % at 5 µM; KKLEB NF-kB-GFP reporter, PAF-induced, GFP fluorescence overnight; AID 588850; 0.86% of 360,000 active;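 active means at least 50% inhibition at 5 µM, scaled per plate between neutral and stimulator controls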;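 further: PAF is a Pseudomonas aeruginosa culture filtrate used as stimulus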
HIF-2a inh: inhibitors of HIF-2a; 0.72% of 360,000 active; AID 624352; inhibition, % at 18.8 µM; 786-0 RCC cells HIF-2a reporter, luciferase luminescence, overnight;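 active means inhibition of the luminescence signal of 40% or more relative to plate controls, in a single-dose primary screen at 18.75 µM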
MITF TRPM1 inh: inhibitors of MITF-driven TRPM1 promoter in melanoma cells. inhibition, % at 12.5 µM. 0.83% of 330,000 active. SK-MEL-5 TRPM1 promoter luciferase, 24 h;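 active means mean inhibition across replicates of 60% or more, whatever share of single replicates reaches that level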
Peg3 prom inh: inhibitors of Peg3 promoter; HeLa PEG-Prom luciferase reporter, luminescence, overnight; inhibition, % at 20 µM; 1.7% of 360,000 active; AID 588405;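 active means inhibition of at least 50% at 20 µM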
Numbers stand for hits; i = inactive; nt = no result shown. A selection: hits, their analogues and other compounds. The true share with any hit is near 4.3%.

SMILES	KKLEB tox	CHOP inh	CF NFkB inh	HIF-2a inh	MITF TRPM1 inh	Peg3 prom inh
CN1C(=O)/C(=C\c2ccc(N3CCCCCC3)cc2)C(=O)NC1=S	i	i	i	i	i	77.7
CN1CCN(c2ccc3ccccc3n2)CC1	nt	i	nt	nt	nt	nt
CCCOC(=O)c1ccc(-[n+]2c(-c3ccccc3)cc(-c3ccccc3)cc2-c2ccccc2)cc1	i	nt	i	i	64.4	i
COc1ccc(OC)c(-n2c(O)c(C=Nc3c(C)n(C)n(-c4ccccc4)c3=O)c(=O)[nH]c2=S)c1	i	i	i	i	nt	i
N[C@@]1(C(=O)O)CC[C@@H](C(=O)O)C1	i	i	i	i	i	i
Cc1cc(C(=O)OCC(=O)Nc2ccc(F)cc2)c(C)n1C1CC1	i	nt	i	i	nt	i
COc1cc2cc(C(=O)N3CC(COS(C)(=O)=O)c4ccc(O)cc43)[nH]c2c(OC)c1OC (stereo unspecified)	-95.9	nt	88.1	83.5	109.8	99.1
Cc1ccccc1-[n+]1c(-c2ccccc2)cc(-c2ccccc2)cc1-c1ccccc1	i	nt	i	i	89.6	i
Oc1ccccc1-[n+]1c(-c2ccccc2)cc(-c2ccccc2)cc1-c1ccccc1	i	nt	i	i	i	i
O=C(O)[C@@H]1CCN1	nt	i	nt	nt	nt	nt
N#CC12c3ccccc3C(=O)N1Cc1cnnn1-c1ccccc12 (stereo unspecified)	i	nt	i	i	nt	i
Oc1ccc(O)c2c1C1(Cl)C(Cl)=C(Cl)C2(Cl)C1(Cl)Cl	i	nt	i	i	i	61.1
CC1(C)C(C(=O)N2CCN(c3ccc(Cl)cc3)CC2)C1(C)C	i	nt	i	i	i	i
COC(=O)C1CN(C#N)N(c2ccc(Cl)cc2)C12c1ccccc1-c1ccccc12 (stereo unspecified)	-102.3	nt	96.9	90.4	97.8	108.6
Brc1ccc(-[n+]2c(-c3ccccc3)cc(-c3ccccc3)cc2-c2ccccc2)cc1	i	nt	i	i	70.2	i
COc1ncccc1C(=O)NCC(CC(=O)O)c1ccccc1 (stereo unspecified)	i	i	i	i	i	i
CCN1C[C@]2(COC)CC[C@H](OC)[C@@]34C5C[C@H]6C(=O)C5[C@](O)(C[C@H]6OC)[C@@](O)(C(OC)C23)[C@@H]14 (stereo partly specified)	i	nt	i	i	i	i
Cc1cccc(N2C(=O)NC(=O)/C(=C\C=C\c3ccco3)C2=O)c1	i	i	87.5	i	98.2	i
O=C1NC(=O)C(=Cc2ccc(-c3ccc(S(=O)(=O)N4CCOCC4)cc3)o2)C(=O)N1	i	nt	i	i	i	i
CCCCN1C(=O)/C(=C/c2ccc(N3CCCCCC3)cc2)C(=O)NC1=S	nt	i	nt	nt	nt	nt
CCN1C(=O)/C(=C/c2ccc3c(c2)CCN3CCCCl)C(=O)NC1=S	i	89.8	i	i	i	i
O=C1NC(=O)N(c2ccccc2)C(=O)/C1=C/C=C/c1ccco1	i	i	i	i	94.7	i
CCC1CN2CCc3cc(OC)c(OC)cc3C2CC1CC1NCCc2c1[nH]c1ccc(O)cc21 (stereo unspecified)	i	nt	89.3	57.5	97.1	98.8
CCOC(=O)C(O)(c1ccc(NC(=O)c2ccc(Cl)c(Cl)c2)cc1)C(F)(F)F (stereo unspecified)	i	i	i	i	i	i
O=C1NCN(c2ccccc2)C12CCN(C(CCc1ccccc1)c1nnnn1Cc1ccccc1)CC2 (stereo unspecified)	i	nt	i	i	nt	58.6
SMILES	KKLEB tox	CHOP inh	CF NFkB inh	HIF-2a inh	MITF TRPM1 inh	Peg3 prom inh
CCC(C)N1C(=O)/C(=C\c2ccc(N3CCCCCC3)cc2)C(=O)NC1=S (stereo unspecified)	i	71.3	i	i	i	i
COc1ccc2c(c1)C(NC(C)=O)CCc1cc(OC)c(OC)c(OC)c1-2 (stereo unspecified)	i	nt	i	i	i	i
CN(C)c1ccc(/C=C/C=C2/C(=O)NC(=O)N(c3ccccc3)C2=O)cc1	i	83.9	70.5	i	83.1	103.3
O=C(O)c1ccc(-[n+]2c(-c3ccccc3)cc(-c3ccccc3)cc2-c2ccccc2)cc1	i	nt	i	i	i	i
CS(=N)(=O)CC[C@H](N)C(=O)O (stereo partly specified)	nt	i	nt	nt	nt	nt
CCC(C)N1C(=O)/C(=C\c2cc3c4c(c2)CCCN4CCC3)C(=O)NC1=S (stereo unspecified)	i	i	i	i	i	i
COc1ccc(-c2nc3ccccc3c(=O)n2-c2ccc(OC)cc2)cc1	i	i	i	i	i	i
O=C(/C=C/c1ccc2c(c1)OCO2)c1c(O)n(CCC2=CCCCC2)c(=O)[nH]c1=O	i	90.0	i	i	i	i
CCn1nc(-c2ccccc2)nc2c(=O)n(C)c(=O)nc1-2	i	107.8	i	i	99.3	i
COC(=O)C1=C(c2c(C)noc2C)C[C@@H]2CC[C@H]1N2C(=O)N1CCCC1	i	nt	i	i	i	i
O=C1NC(=O)C(=Cc2ccc(-c3ccc(Cl)cc3)o2)C(=O)N1	i	nt	i	i	67.7	101.7
COC1CC2C=C(C)C=CC=CC(=O)NC(c3ccccc3)CC=CCCC(O)CC(=O)C2=C1O (stereo unspecified)	-85.2	nt	91.3	77.2	nt	98.1
CCCCn1c(O)c(C(=O)/C=C/c2ccc3c(c2)OCO3)c(=O)[nH]c1=O	i	i	i	i	i	i
Oc1ccc2c3c1O[C@H]1[C@@H](O)CC[C@@]4(O)C(C2)N(CC2CCC2)CCC314 (stereo partly specified)	nt	i	nt	nt	nt	nt
c1ccc(CCN2CCCCC2)nc1	i	nt	i	i	i	i
COC(=O)N1Cc2ccccc2-n2nncc2C1	i	nt	i	i	nt	i
CN1CCCC(C(=O)c2ccc(Cl)cc2)C1 (stereo unspecified)	i	i	i	i	i	i
CC(C)=CCc1c(O)cc2c(c1O)C(=O)CC(c1ccc(O)cc1)O2 (stereo unspecified)	i	76.6	i	i	nt	i
O=C1CC[C@@]2(O)C3Cc4ccc(O)c5c4C2(CCN3CC2CC2)[C@H]1O5 (stereo partly specified)	nt	i	nt	nt	nt	nt
CCN(CC)c1ccc(N=Cc2c(O)n(CCc3ccc(OC)c(OC)c3)c(=O)[nH]c2=O)cc1	i	i	i	i	i	68.6
O=C1NC(=O)C(CCc2ccccn2)(Cc2ccc3c(c2)OCO3)C(=O)N1CCc1ccccc1 (stereo unspecified)	i	i	i	i	i	i
Clc1ccc2c(c1)C(OC1CN3CCC1CC3)c1ccccc1CS2 (stereo unspecified)	i	i	i	i	i	96.6
CN1CCN(CCOC2c3ccccc3CSc3ccc(Cl)cc32)CC1 (stereo unspecified)	i	i	i	i	i	i
CN1C(=O)/C(=C/C=C/c2ccco2)C(=O)NC1=S	i	i	i	i	i	i
CCOC(=O)C(=CNc1ccc(C(O)(C(=O)OCC)C(F)(F)F)cc1C)C(=O)OCC (stereo unspecified)	i	89.5	i	i	i	i

High-throughput results from PubChem.
